According to PubChem BioAssay (NCI):
Values joined by “and” are separate entries in the source; they are usually repeats but may differ in a detail not shown here. Equal values may be shown once. The panel holds about 79,000 compounds, 15% with a hit somewhere; the sample as a whole holds those more often. Active and inactive are the calls of the source. Cut-off read from the data, not from the text of the source: active = growth inhibition above about 70%; inactive = the rest.

Experiments:
[1] = NCI Yeast Anticancer Drug Screen. Data for the rad50 strain (AID 155);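 note: 0% = growth of vehicle-only cultures of the same strain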; settings: S. cerevisiae rad50 strain growth inhibition, active compounds read high
How it was run: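 A DNA repair-deficient yeast mutant serves as the test organism; compound-induced growth inhibition is calculated against vehicle-treated cells.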

[2] = NCI Yeast Anticancer Drug Screen. Data for the mec2-1 strain (AID 157); settings: S. cerevisiae mec2-1 strain, active compounds read high
How it was run: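 Strain: mec2-1 (DNA repair/cell cycle alteration). Compound exposure, then growth measured; inhibition expressed relative to vehicle.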

[3] = NCI Yeast Anticancer Drug Screen. Data for the sgs1 mgt1 strain (AID 161);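 note: 0% = growth of cultures given vehicle only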; settings: S. cerevisiae sgs1 mgt1 strain, active compounds read high
How it was run: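 Read-out: growth inhibition vs vehicle controls. Cells: mutant yeast strain deficient in DNA damage repair.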

[4] = NCI Yeast Anticancer Drug Screen. Data for the cln2 rad14 strain (AID 165);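 note: 0% = growth equal to vehicle treated cultures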; settings: S. cerevisiae cln2 rad14 strain, active compounds read high
How it was run: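 Compounds are applied to the cln2 rad14 yeast strain, and growth is then compared with that of vehicle-treated cultures to give inhibition.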

[5] = NCI Yeast Anticancer Drug Screen. Data for the bub3 strain (AID 167); settings: S. cerevisiae bub3 mutant strain, active compounds read high
How it was run: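 Inhibition values come from growth of compound-treated mutant yeast normalised to vehicle-treated controls.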

[6] = NCI Yeast Anticancer Drug Screen. Data for the mlh1 rad18 strain (AID 175); settings: S. cerevisiae mlh1 rad18 strain growth inhibition, active compounds read high
How it was run: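 Read-out is yeast growth inhibition, calculated against vehicle-only controls. The compound was applied to a strain engineered with DNA damage repair alterations.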

[7] = at 5.0 µM (retest, dose inferred, filed as 0.5)
[8] = at 50.0 µM (retest, dose inferred, filed as 5.0)

Measured: growth inhibition

ClC1=C(Cl)C(Cl)(Cl)SS1
active: [1]; [7] 100% | [1]; [8] 99% | [1]; at 50.0 µM 88.7% | [2]; [7] 100% | [2]; [8] 99% | [2]; at 50.0 µM 91.5% | [3]; [7] 100% | [3]; [8] 99% | [3]; at 50.0 µM 92.1% | [4]; [7] 100% | [4]; [8] 99% | [4]; at 50.0 µM 91.5% | [5]; [7] 100% | [5]; [8] 99% | [5]; at 50.0 µM 89.3% | [6]; [7] 99% | [6]; [8] 99%

O=c1ssc(Cl)c1Cl
active: [1]; [7] 97% | [1]; [8] 98% | [1]; at 50.0 µM 86.5% | [2]; [7] 96% | [2]; [8] 100% | [2]; at 50.0 µM 89.2% | [3]; [7] 100% | [3]; [8] 100% | [3]; at 50.0 µM 89.7% | [4]; [7] 93% | [4]; [8] 98% | [4]; at 50.0 µM 89.1% | [5]; [7] 99% | [5]; [8] 100% | [5]; at 50.0 µM 87.6% | [6]; [7] 97% | [6]; [8] 98%

O=C(O)c1cc[c]([Hg])cc1
inactive: [1]; [7] -1% | [1]; [8] 5% | [1]; at 50.0 µM 38.4% | [2]; [7] -2% | [2]; [8] 3% | [2]; at 50.0 µM 25.6% | [3]; [7] 1% | [3]; [8] 5% | [3]; at 50.0 µM 36% | [4]; [7] -3% | [4]; [8] -4% | [4]; at 50.0 µM 2.65% | [5]; [7] 0% | [5]; [8] -7% | [5]; at 50.0 µM -5.4%

CC[n+]1c(-c2ccccc2)c2cc(N)ccc2c2ccc(N)cc21
active: [1]; [8] 91% and 92% | [1]; at 50.0 µM 81.6% and 83.3%
inactive: [1]; [7] 39% and 29% | [2]; [7] 7% and -18% | [2]; [8] 45% and 13% | [2]; at 50.0 µM 3.7% and 3.85% | [3]; [7] -4% and -13% | [3]; [8] 16% and 27% | [3]; at 50.0 µM 23.3% and 32.1% | [4]; [7] 2% and -6% | [4]; [8] 27% and 40% | [4]; at 50.0 µM 11.8% and 34.9% | [5]; [7] -7% and -2% | [5]; [8] 27% and 24% | [5]; at 50.0 µM 52.9% and 5.2% | [6]; [7] -17% and -4% | [6]; [8] 25% and 20% | [6]; at 50.0 µM 20.2% and 34.6%

O=[N+]([O-])c1ccc2c[n+]3ccccc3cc2c1
active: [1]; [8] 84% | [1]; at 50.0 µM 80.3% | [6]; [8] 86%
inactive: [1]; [7] 21% | [2]; [7] 4% | [2]; [8] 50% | [2]; at 50.0 µM 5.3% | [3]; [7] 2% | [3]; [8] 56% | [3]; at 50.0 µM 36.2% | [4]; [7] 1% | [4]; [8] 43% | [4]; at 50.0 µM -17.4% | [5]; [7] -5% | [5]; [8] 56% | [5]; at 50.0 µM 3.8% | [6]; [7] 12% | [6]; at 50.0 µM 62%

CC[N-]c1nnnn1CC.[Au+].c1ccc([PH+](c2ccccc2)c2ccccc2)cc1
active: [1]; [7] 99% | [1]; [8] 98% | [1]; at 50.0 µM 97.8% | [2]; [7] 99% | [2]; [8] 98% | [2]; at 50.0 µM 98.4% | [3]; [7] 99% | [3]; [8] 98% | [3]; at 50.0 µM 97.7% | [4]; [7] 97% | [4]; [8] 96% | [4]; at 50.0 µM 97.2% | [5]; [7] 99% | [5]; [8] 98% | [5]; at 50.0 µM 97.8% | [6]; [7] 99% | [6]; [8] 97% | [6]; at 50.0 µM 97.2%

[I][Hg][I].c1ccc(N=P(c2ccccc2)(c2ccccc2)c2ccccc2)cc1
active: [1]; [7] 99% | [1]; [8] 99% | [1]; at 50.0 µM 99.3% | [2]; [7] 100% | [2]; [8] 100% | [2]; at 50.0 µM 99.6% | [3]; [7] 100% | [3]; [8] 99% | [3]; at 50.0 µM 99.6% | [4]; [7] 99% | [4]; [8] 99% | [4]; at 50.0 µM 98.7% | [5]; [7] 99% | [5]; [8] 99% | [5]; at 50.0 µM 99.3% | [6]; [7] 99% | [6]; [8] 99% | [6]; at 50.0 µM 99.3%

c1cc2c(cc1NC1=NCCO1)CCCC2
inactive: [1]; [7] 14% | [1]; [8] 8% | [1]; at 50.0 µM -37% | [2]; [7] 6% | [2]; [8] 4% | [2]; at 50.0 µM -30% | [3]; [7] -1% | [3]; [8] 34% | [3]; at 50.0 µM -6.4% | [4]; [7] 28% | [4]; [8] 21% | [4]; at 50.0 µM 15.8% | [5]; [7] -33% | [5]; [8] -8% | [5]; at 50.0 µM -22.6% | [6]; [7] 15% | [6]; [8] 11% | [6]; at 50.0 µM -41.1%

c1ccc2c(NCCCCCCNc3c4ccccc4nc4ccccc34)c3ccccc3nc2c1
inactive: [1]; [7] 68% | [2]; [7] 43% | [3]; [7] 54% | [3]; at 50.0 µM 61.5% | [4]; [7] 20% | [4]; [8] 57% | [4]; at 50.0 µM 8.4% | [5]; [7] 56% | [6]; [7] 61%
active: [1]; [8] 89% | [1]; at 50.0 µM 75.4% | [2]; [8] 80% | [2]; at 50.0 µM 73.5% | [3]; [8] 83% | [5]; [8] 88% | [5]; at 50.0 µM 73.1% | [6]; [8] 83%
